Data: PubChem BioAssay AID602439 (Southern Research Specialized Biocontainment Screening …, 2012)
Results with a measured potency or affinity are listed apart. Values without a mark were called inactive. No rule for the calls is given here.

assay: Vero 76 cell cytotoxicity, dose response, cytotoxicity control, set 3 (AID 602439); settings: Vero 76 cell viability; series mostly up to 50 µM; viability: at the top concentration

| SMILES | viability [%] |
| --- | --- |
| O=C(Cc1cccs1)Nc1nc2ccccc2s1 | 92 |
| CCN1CCN(Cc2nc3ccc([N+](=O)[O-])cc3c(=O)n2-c2ccccc2F)CC1 | 91.3 |
| CN(C(=O)Cc1cccs1)c1nc2c(s1)CCCC2 | 93.3 |
| O=C(Cc1cccs1)Nc1nccs1 | 101 |
| O=C(Cc1ccccc1)Nc1nc2c(s1)CCCC2 | 94.1 |
| CN1CCN(Cc2nc3ccc([N+](=O)[O-])cc3c(=O)n2-c2ccccc2F)CC1 | 92.9 |
| O=c1c2cc([N+](=O)[O-])ccc2nc(CN2CCOCC2)n1-c1ccccc1F | 96.3 |
| CC(C)N1CCN(Cc2nc3ccc([N+](=O)[O-])cc3c(=O)n2-c2ccccc2F)CC1 | 91.7 |
